Experimental findings from PubChem BioAssay are described below.

Each structure is given as a SMILES string. Activity calls are given as the source filed them. Unless noted, no rule for the calls is given here.

A short description of assay [1]: resazurin metabolic signal in HepG2 cells – cell-based, resazurin fluorescence, 24 h, PK04 Diversity Set, profiling panel (AID 1172). Also: test concentration not given here. The following applies: HepG2 viability, higher = more signal. Background: Alamar Blue is a resazurin reagent that responds to reducing activity.
Assay [2] in a line: budding yeast growth changes without added modifier – OD600, strain BY4716, 24 h, basal condition, primary screen (AID 1173). The following applies: S. cerevisiae BY4716 growth, OD600, 24 h; higher = more signal, called active from +8 up or from −8 down.
Assay [3] in a line: viability profiling in MM1S myeloma cells – cell-based, resazurin fluorescence, basal, 24 h, PK04 Diversity Set, profiling panel (AID 1174). Also: test concentration not given here. The note with it: higher = more signal, called active from +8 up or from −8 down.
Assay [4] has as its target Dihydroorotate dehydrogenase (quinone), mitochondrial (Plasmodium falciparum (isolate 3D7)) (UniProt Q08210). The experiment in a line: inhibition of P. falciparum DHODH – biochemical, C-terminal His tag, absorbance 600 nm, primary screen (AID 1175).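 Also: recombinant parasite enzyme with a five histidine tag at its C terminus; test concentration not given here.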 The following applies: PfDHODH enzyme, DCIP absorbance 600 nm; higher = more signal, called active from +8 up or from −8 down.

Assay [5] is described as follows: inhibition of PAO1 biofilm formation – strain PAO1, LB-PBS medium, absorbance 600 nm, primary screen (AID 1176). Also: test concentration not given here. The note with it: P. aeruginosa PAO1 growth/biofilm, A600, 12 h; higher = more signal.
A short description of assay [6]: growth modulation of vineyard yeast isolate – strain RM11-1a, OD600, basal, 24 h, primary screen (AID 1177).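 Also: cultures grown under basal conditions with no added stressor; test concentration not given here.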 The note with it: S. cerevisiae RM11-1a growth, OD600, 24 h; higher = more signal, called active from +8 up or from −8 down.
Assay [7] in a line: growth of efflux-deficient E. coli DRC39 – strain DRC39, OD650, 24 h, E. coli filamentation inducers, primary screen (AID 1178).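 Also: growth measured as culture turbidity by optical density at 650 nm; test concentration not given here.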 The following applies: E. coli DRC39 acrAB, higher = more signal, called active from +8 up or from −8 down.
Assay [8] in a line: growth of efflux-deficient E. coli DRC39 – strain DRC39, OD650, 48 h, E. coli filamentation inducers, primary screen (AID 1179).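 Also: screen aims at cell division blockers that make cells filament.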 The note with it: E. coli DRC39 delta-acrAB growth, higher = more signal, called active from +8 up or from −8 down.
A short description of assay [9]: viability profiling in RPMI8226 myeloma cells – cell-based, resazurin fluorescence, basal, 24 h, PK04 Diversity Set, profiling panel (AID 1180).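 Also: RPMI8826 multiple myeloma cell line at 5000 cells per well; test concentration not given here.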 The note with it: higher = more signal.
The target in assay [10] is E3 ubiquitin-protein ligase XIAP (Homo sapiens) (UniProt P98170). Put plainly: small molecules binding XIAP protein – biophysical, small-molecule microarray, fluorescence 635 nm, primary screen (AID 1181).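 Also: score merges 667 nm emission and signal to noise over triplicate slides.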 The note with it: higher = more signal.
E3 ubiquitin-protein ligase XIAP (Homo sapiens), sequence (P98170 whole entry, looked up): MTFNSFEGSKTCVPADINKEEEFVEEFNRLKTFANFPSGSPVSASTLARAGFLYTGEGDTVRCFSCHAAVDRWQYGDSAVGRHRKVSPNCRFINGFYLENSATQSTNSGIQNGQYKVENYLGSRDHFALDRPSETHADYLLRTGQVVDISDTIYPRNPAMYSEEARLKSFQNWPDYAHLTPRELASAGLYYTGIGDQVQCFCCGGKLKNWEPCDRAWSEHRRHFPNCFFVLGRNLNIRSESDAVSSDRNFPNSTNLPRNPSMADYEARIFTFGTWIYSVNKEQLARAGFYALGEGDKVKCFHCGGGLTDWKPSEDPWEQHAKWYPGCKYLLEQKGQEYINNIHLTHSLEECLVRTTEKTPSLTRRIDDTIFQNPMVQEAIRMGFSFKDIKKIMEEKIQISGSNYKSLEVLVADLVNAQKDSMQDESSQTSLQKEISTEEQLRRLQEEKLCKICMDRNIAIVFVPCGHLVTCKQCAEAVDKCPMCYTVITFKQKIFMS

Dihydroorotate dehydrogenase (quinone), mitochondrial (Plasmodium falciparum (isolate 3D7)), sequence (Q08210 whole entry, looked up): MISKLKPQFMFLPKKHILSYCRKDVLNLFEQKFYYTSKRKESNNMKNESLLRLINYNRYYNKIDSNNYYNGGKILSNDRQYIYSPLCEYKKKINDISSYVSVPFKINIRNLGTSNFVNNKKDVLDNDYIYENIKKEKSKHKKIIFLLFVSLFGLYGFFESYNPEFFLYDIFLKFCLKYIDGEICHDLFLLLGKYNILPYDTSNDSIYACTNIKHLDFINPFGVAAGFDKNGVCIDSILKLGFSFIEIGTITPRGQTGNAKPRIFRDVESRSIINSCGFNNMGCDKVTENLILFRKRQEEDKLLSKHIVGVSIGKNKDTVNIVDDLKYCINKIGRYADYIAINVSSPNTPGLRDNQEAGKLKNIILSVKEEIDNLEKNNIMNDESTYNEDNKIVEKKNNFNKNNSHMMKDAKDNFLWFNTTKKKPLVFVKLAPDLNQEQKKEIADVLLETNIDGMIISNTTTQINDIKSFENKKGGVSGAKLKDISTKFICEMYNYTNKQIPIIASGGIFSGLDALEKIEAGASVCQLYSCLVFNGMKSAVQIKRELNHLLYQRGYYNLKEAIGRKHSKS

Consider `Cc1ccc(F)cc1S(=O)(=O)N[C@@H]1CCN(Cc2ccc(Oc3ccccc3)cc2)C1`, for which the z-score in assay [1] is -0.971; in assay [2], -17.3 (active); in assay [3], -0.627 (inactive); in assay [5], -0.177 (inactive); in assay [6] it was -9.2 (active); in assay [7], -5.2 (inactive). The z-score in [8] was -4.66 (inactive); in [9] it was -0.942. The composite z-score in assay [4] was 0.255 (inactive); in assay [10], -0.13.

As for `CC(C)C(O)C1C=CC2C(=O)N(C)C(=O)C2N1Nc1ccccc1` (stereo not given), the z-score in assay [1] is -0.0778; in [2] it was -0.411 (inactive); in assay [3], -0.84 (inactive); in assay [5], 0.931 (inactive); in assay [6], 0.0222 (inactive); in assay [7], -0.219 (inactive). Besides, the z-score in assay [8] is -0.434 (inactive); in [9] it was -1.29. Moreover, the composite z-score in [4] was -0.482 (inactive); in [10] it was 0.0159.

Turning to `Cc1ccc(S[C@]2(C(=O)NCCN3CCOCC3)CC(=O)N(Cc3ccccc3C(F)(F)F)[C@@H]2c2ccc(CO)cc2I)cc1`, the z-score in [1] was 0.628; in [2], -3.34 (inactive); in assay [3], -2.71 (inactive); in [5] it was 0.875 (inactive); in [6], -1.57 (inactive); in assay [7], 0.142 (inactive). For the same compound, the z-score was 0.0559 (inactive) in [8] and -2.22 in assay [9]. Also, the composite z-score is -0.323 (inactive) in assay [4] and -0.17 in [10].

With `COCCOC(=O)N1C(=O)[C@@]2(c3cc(C#Cc4ccc(OC)cc4)ccc31)[C@H](C(=O)NC[C@H](O)c1ccccc1)[C@H]1C(=O)O[C@H](c3ccccc3)[C@H](c3ccccc3)N1[C@@H]2c1ccc(O)cc1`, the z-score in assay [1] is -0.857; in assay [2], -0.11 (inactive); in [3], -1.09 (inactive); in assay [5], 1.34 (inactive); in assay [6], 0.552 (inactive); in assay [7], -0.365 (inactive). Further, the z-score in assay [8] was -0.736 (inactive); in [9], -1.32. Moreover, the composite z-score in assay [4] is -0.352 (inactive); in [10] it was 0.261.

For the compound `COCCOC(=O)N1C(=O)[C@@]2(c3cc(C#CC4(O)CCCCCC4)ccc31)[C@H](c1ccccc1OCCO)N1[C@H](c3ccccc3)[C@H](c3ccccc3)OC(=O)[C@H]1[C@@H]2C(N)=O`, the z-score in assay [1] is -1.51; in assay [2], 1.53 (inactive); in assay [3], -8.29 (active); in assay [5] it was 1.91 (inactive); in assay [6] it was 2.91 (inactive); in assay [7], -0.197 (inactive). The z-score in assay [8] was -0.31 (inactive); in [9], -6.79. The composite z-score in assay [4] was 0.173 (inactive); in [10], -0.287.

For `O=C1O[C@@H](c2ccccc2)[C@@H](c2ccccc2)N2[C@@H](c3ccc(O)cc3)[C@]3(C(=O)Nc4ccc(C#CCCO)cc43)[C@@H](C(=O)NC[C@H](O)c3ccccc3)[C@H]12`, the z-score in assay [1] is 1.29; in [2] it was -0.169 (inactive); in assay [3], 0.214 (inactive); in assay [5] it was -0.192 (inactive); in assay [6], 0.376 (inactive); in assay [7] it was 0.6 (inactive). Besides, the z-score is 0.242 (inactive) in [8] and 1.33 in [9]. In addition, the results for the composite z-score in [4] and in assay [10] were 0.129 (inactive) and 0.363, respectively.

`COC(=O)[C@@]1(Cc2ccc(OC)cc2)[C@H]2c3cc(C(=O)N(C)C)n(Cc4nc5ccccc5[nH]4)c3C[C@H]2CN1C(=O)c1ccccc1`: the z-score is 0.014 in assay [1]; 1.03 (inactive) in [2]; -1.45 (inactive) in assay [3]; -0.0982 (inactive) in assay [5]; 1.11 (inactive) in assay [6]; -0.614 (inactive) in [7]. Besides, the values for the z-score in assay [8] and in assay [9] were -1.18 (inactive) and -2.51, respectively. For the same compound, the composite z-score in assay [4] is -0.291 (inactive); in [10], 0.382.

As for `CC(=O)N1Cc2ccccc2C[C@]2(N=C(c3ccc(OCCCO)cc3)O[C@@H]2c2ccccc2)C1=O`, the z-score is -0.908 in [1]; -0.776 (inactive) in assay [2]; -2.6 (inactive) in [3]; 0.122 (inactive) in assay [5]; 1.93 (inactive) in assay [6]; 1.55 (inactive) in assay [7]. Further, the z-score in assay [8] was 1 (inactive); in assay [9], -3.96. Besides, the composite z-score in assay [4] is -0.375 (inactive); in assay [10] it was 0.247.

Consider `NCCCCCCNC(=O)[C@H]1C[C@H]2C(=O)N[C@@H](Cc3ccccc3)C(=O)N2[C@H]1c1ccc(O)cc1`, for which the z-score in assay [1] was 0.614; in assay [2], -0.68 (inactive); in assay [3] it was 1.58 (inactive); in [5], 0.118 (inactive); in assay [6], -1.27 (inactive); in [7], 0.279 (inactive). Also, the results for the z-score in assay [8] and in assay [9] were 0.04 (inactive) and 1.27, respectively. Besides, the composite z-score in assay [4] was -1.32 (inactive); in [10] it was -0.0826.

For `C=C(/C(=C/C[C@@H](OC(=O)c1ccncc1)c1ccccc1OCCO)c1cc(C(=O)OC)ccc1OC)C(C)C`, the z-score in assay [1] is -0.0182; in [2], -0.0905 (inactive); in [3], -0.9 (inactive); in [5], 0.424 (inactive); in [6], -0.0487 (inactive); in [7], 0.315 (inactive). Besides, the z-score in assay [8] is 0.227 (inactive); in [9] it was -0.722. The composite z-score in assay [4] is -1.82 (inactive); in assay [10] it was 0.153.

Turning to `CN(C)CCCNC(=O)[C@@]1(c2ccc([N+](=O)[O-])cc2)CC(=O)N(CC23CC4CC(CC(C4)C2)C3)[C@@H]1c1ccc(CO)cc1`, the z-score in assay [1] was -6.19; in assay [2], -16.2 (active); in assay [3] it was -8.92 (active); in assay [5], 0.472 (inactive); in [6], -8.93 (active); in assay [7] it was 0.325 (inactive). In addition, the figures for the z-score in [8] and in [9] were -2.4 (inactive) and -6.48, respectively. The results for the composite z-score in assay [4] and in assay [10] were 0.687 (inactive) and 0.0896, respectively.

Turning to `COc1ccc([Si](C)(C)[C@H]2[C@H](CCn3cc(CCO)nn3)O[C@@]3(C(=O)N(Cc4ccc(N5C(=O)c6cccc7cccc5c67)cc4)c4ccccc43)[C@@H]2C)cc1`, the z-score in assay [1] is -2.42; in assay [2], 0.0502 (inactive); in [3] it was -5.99 (inactive); in [5], 0.519 (inactive); in assay [6], 1.66 (inactive); in [7] it was 0.528 (inactive). Moreover, the z-score in assay [8] is 0.251 (inactive); in assay [9] it was -5.65. In addition, the results for the composite z-score in [4] and in assay [10] were -1.14 (inactive) and 0.0636, respectively.
